According to PubChem BioAssay AID2732 (Emory University Molecular Libraries Screening Center, 2010):
Out of some 220,000 compounds screened, about 8,200 (3.7%) were called active.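 How the source made its calls: active means compounds that reduced the stress-induced luciferase reporter signal by more than about 70% of percent inhibition (limit read from the data); inactive means the rest.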 Only a selection was taken, and actives are over-represented in it overall.

Assay: inhibitors of CHOP promoter induction, primary screen, cell-based, unfolded protein response, luciferase reporter (AID 2732);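 further: 0% = tunicamycin plus vehicle and 100% = wells without tunicamycin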
Conditions: CHO-K1 CHOP-promoter luciferase, tunicamycin-induced, 15-18 h; at 10 µM; hits give high values

Row | Compound | inhibition
1 | O=C(Nc1ccc(S(=O)(=O)Nc2nccs2)cc1)c1cc(=O)[nH]c2ccccc12 | 19.9% (inactive)
2 | CCCCCn1c(SCCC(C)C)nc2c1c(=O)[nH]c(=O)n2C | 97.9% (active)
3 | COc1cc(/C=C(\C#N)C(=O)Nc2ccc3ccccc3c2)c([N+](=O)[O-])cc1OC | -24.5% (inactive)
4 | O=C(Nc1nnc(SCc2ccc(Cl)cc2Cl)s1)C1COc2ccccc2O1 (stereo not given) | 71.3% (active)
5 | COc1ccccc1OCCC(=O)OCC(=O)NC(=O)NC(C)(C)C | 44.9% (inactive)
6 | NC(=O)C1(N2CCCCC2)CCN(C(=S)Nc2ccc(Cl)cc2)CC1 | 8.9% (inactive)
7 | CC(C)c1cc(CN2CCOCC2)cc(C(C)C)c1O | -5.16% (inactive)
8 | Cc1ccc(OCC(=O)N/N=C/c2ccncc2)cc1 | 10% (inactive)
9 | S=c1[nH]nc(-c2ccccc2)n1/N=C/c1c[nH]c2ccccc12 | 30.5% (inactive)
10 | CCOC(=O)c1oc2c(CN3CCN(C)CC3)c(O)ccc2c(=O)c1-c1ccc(Br)cc1 | -10.9% (inactive)
11 | O=[N+]([O-])c1cccc2ncccc12 | 15.2% (inactive)
12 | O=C(NC(=O)c1cc(OCC(F)(F)F)ccc1OCC(F)(F)F)Nc1ccccc1 | 6.78% (inactive)
13 | CCCOc1ccc(Cc2c(Cl)nc(SC)nc2NC)cc1 | 97.5% (active)
14 | COc1cc(C(=O)N[C@@H](C)C(=O)NCc2ccco2)cc(OC)c1OC | 0.36% (inactive)
15 | COc1ccc(OC)c(NC(=O)N[C@H](Cc2ccccc2)C(=O)NN)c1 | 17.5% (inactive)
16 | COc1ccc(CCn2c(NN=C3CCCC3)nc3c2c(=O)[nH]c(=O)n3C)cc1 | -6.27% (inactive)
17 | CCc1cc(Br)ccc1NC(=O)C1CCCO1 (stereo not given) | -17.3% (inactive)
18 | Cc1ccc(-n2[nH]c(C)c(/C=N/NC(=O)c3cccc([N+](=O)[O-])c3)c2=O)cc1C | 85.8% (active)
19 | CC(=O)NNC(=O)c1csc(Cc2c(Cl)sc3ccc(Cl)cc23)n1 | 32.1% (inactive)
20 | Cn1c(SCC(=O)N2CCOCC2)nnc1-c1ccc2ncccc2c1 | -14.7% (inactive)

Row | Compound | inhibition
21 | COc1ccc(NS(=O)(=O)c2ccc(NC(=O)C(C)(C(F)(F)F)C(F)(F)F)cc2)nn1 | -4.95% (inactive)
22 | Cc1ccc(Nc2nc(N)nc(CSc3nnc(C)s3)n2)cc1 | -43.6% (inactive)
23 | CC(C)c1ccc(N2CCN(C(=O)c3ccccc3NC(=O)/C=C(\C(=O)O)c3ccccc3)CC2)cc1 | 110% (active)
24 | Cc1ccc(NC(=O)c2sc3nc(N)c(C#N)cc3c2N)cc1 | -25.7% (inactive)
25 | CCN(CC)C(=O)CSC(Nc1cccc(F)c1)=C(C#N)C#N | -25.7% (inactive)
26 | CC(OC(=O)c1ccc(NS(=O)(=O)c2ccc3[nH]c(=O)[nH]c3c2)cc1)C(=O)Nc1cccc(Cl)c1Cl (stereo not given) | -9.73% (inactive)
27 | COc1ccc(Cn2c(C)c(C)c(C#N)c2NC(=O)Nc2ccc(F)cc2)cc1 | 94.3% (active)
28 | CN(CC(=O)Nc1ccc(S(=O)(=O)N2CCCC2)cc1)Cc1ccc(Cl)c(Cl)c1 | 25.8% (inactive)
29 | Nc1nnn(CC(=O)N/N=C/c2ccc(O)cc2)n1 | -8.23% (inactive)
30 | CCN(CC(=O)Nc1cccc(S(N)(=O)=O)c1)Cc1nc2ccccc2c(=O)[nH]1 | -6.72% (inactive)
31 | O=C(Nc1ccc(Cl)cc1)Nc1ccc(C(=O)N2CCOCC2)cc1 | 33.4% (inactive)
32 | O=C(CC(NC(=O)c1ccccc1)c1ccccc1)Nc1ccc(F)c(F)c1 (stereo not given) | 105% (active)
33 | CCCCN1C(=O)/C(=C/C=C2/C=Cc3ccccc3N2CC)SC1=S | 70.5% (active)
34 | CCn1c2ccccc2c2cc(CC(N)=O)ccc21 | 17.4% (inactive)
35 | Cn1nc(C(F)(F)F)cc1-c1ccc(/C=C(\C#N)C(=O)c2cccc(C(F)(F)F)c2)s1 | -6.02% (inactive)
36 | COc1cccc(N2C(=O)CC(N3CCc4ccccc4C3)C2=O)c1 (stereo not given) | -8.87% (inactive)
37 | CCOC(=O)C1CCN(C(=O)Nc2ccc(C)c(Cl)c2)CC1 | 1.94% (inactive)
38 | COC(=O)Cc1ccc(Oc2ncc(C(F)(F)F)cc2Cl)cc1 | 29.9% (inactive)
39 | Cn1c2ccc(F)cc2c2nnc(NN)nc21 | 13.9% (inactive)
40 | Cc1ccccc1CSc1nnc(CCCCCNC(=O)OC(C)(C)C)o1 | 12.7% (inactive)

Row | Compound | inhibition
41 | CCOc1ccc(/C(O)=C2\C(=O)C(=O)N(c3ccc(OC)cc3)C2c2ccccc2[N+](=O)[O-])cc1 (stereo not given) | -9.44% (inactive)
42 | O=C(COC(=O)c1ccc(S(=O)(=O)Nc2ccccc2)cc1)NCC1CCCO1 (stereo not given) | 0.29% (inactive)
43 | Cc1cc(N)n(-c2ccc(S(=O)(=O)N3CCCC3)cc2[N+](=O)[O-])n1 | 7.68% (inactive)
44 | CC(C)(C)C(=O)OCc1nc(-c2ccc(O)c(O)c2)cs1 | -105% (inactive)
45 | CN(C(=O)CSc1nncc2ccccc12)C1CCCCC1 | 4.17% (inactive)
46 | N#Cc1ccc(C(=O)Nc2cccc3cccnc23)c(F)c1 | -2.37% (inactive)
47 | CCOn1c(SC(C)C)nc2ccccc2c1=O | -9.05% (inactive)
48 | COc1ccc(-c2nc(CS(=O)CC(=O)NCc3ccccn3)c(C)o2)cc1 (stereo not given) | 7.53% (inactive)
49 | Cc1ccc(NNC(=O)c2c(F)cccc2Cl)cc1Cl | 4.19% (inactive)
50 | CC(=O)NCC(O)c1ccc([N+](=O)[O-])cc1 (stereo not given) | 5.99% (inactive)
51 | COc1ccccc1C(c1nnnn1CC1CCCO1)N1CCN(c2ccccc2)CC1 (stereo not given) | -9.42% (inactive)
52 | CCOC(=O)COc1nc(C)cc(C(F)(F)F)c1C#N | 16.9% (inactive)
53 | CCC1S/C(=N/N=C/c2ccco2)NC1=O (stereo not given) | 40.4% (inactive)
54 | CCOC(=O)N1CCN(C(=O)C2CCN(c3ncnc4c3sc3cccc(F)c34)CC2)CC1 | 85.7% (active)
55 | N#CCCCn1c(O)c(N=NC(=O)C(O)c2ccccc2)c2ccccc21 (stereo not given) | 11.1% (inactive)
56 | COc1ccc(NC(=O)COC(=O)CNC(=O)C2CCCCC2)cc1 | 9.71% (inactive)
57 | COc1ccc(/C=C/C(=O)Nc2ccc3c(c2)OCCO3)cc1OC | -1% (inactive)
58 | CCC(=O)c1ccc(OCC(O)CN2CCN(c3cccc(C(F)(F)F)c3)CC2)cc1 (stereo not given) | 84.2% (active)
59 | CC(=O)Nc1ccc(/C(C)=N/NC(=O)CN(c2ccccc2Br)S(C)(=O)=O)cc1 | 91.8% (active)
60 | CCCCNC(=O)OCCSCCS(=O)(=O)c1ccc(Cl)cc1 | 8.82% (inactive)
